RTF Ca sens act – cardiac RTF calcium sensitization; AID 493008; IANBD-labeled TnC RTF fluorescence at EC20 calcium; 0% EC20 calcium, 100% full calcium; activation, % at 7.2 µM; 0.24% of 340,000 active; P19429+P45379;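 active means activation above the mean over all tested compounds plus 3 SD, cut at about 30% in these data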;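 further: rise in fluorescence read as greater calcium sensitivity of cardiac thin filaments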
IDE act – IDE (human) activation, cell-based; HEK cells, FAbeta-B cleavage, fluorescence polarization; 0% vehicle, 100% cell-free pure enzyme wells; activation, % at 5.96 µM; 0.073% of 340,000 active;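 active means activation above the mean of all tested compounds plus 3 SD, set per screening campaign, cut at about 17% in these data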
Target sequence (P14735 whole entry, looked up): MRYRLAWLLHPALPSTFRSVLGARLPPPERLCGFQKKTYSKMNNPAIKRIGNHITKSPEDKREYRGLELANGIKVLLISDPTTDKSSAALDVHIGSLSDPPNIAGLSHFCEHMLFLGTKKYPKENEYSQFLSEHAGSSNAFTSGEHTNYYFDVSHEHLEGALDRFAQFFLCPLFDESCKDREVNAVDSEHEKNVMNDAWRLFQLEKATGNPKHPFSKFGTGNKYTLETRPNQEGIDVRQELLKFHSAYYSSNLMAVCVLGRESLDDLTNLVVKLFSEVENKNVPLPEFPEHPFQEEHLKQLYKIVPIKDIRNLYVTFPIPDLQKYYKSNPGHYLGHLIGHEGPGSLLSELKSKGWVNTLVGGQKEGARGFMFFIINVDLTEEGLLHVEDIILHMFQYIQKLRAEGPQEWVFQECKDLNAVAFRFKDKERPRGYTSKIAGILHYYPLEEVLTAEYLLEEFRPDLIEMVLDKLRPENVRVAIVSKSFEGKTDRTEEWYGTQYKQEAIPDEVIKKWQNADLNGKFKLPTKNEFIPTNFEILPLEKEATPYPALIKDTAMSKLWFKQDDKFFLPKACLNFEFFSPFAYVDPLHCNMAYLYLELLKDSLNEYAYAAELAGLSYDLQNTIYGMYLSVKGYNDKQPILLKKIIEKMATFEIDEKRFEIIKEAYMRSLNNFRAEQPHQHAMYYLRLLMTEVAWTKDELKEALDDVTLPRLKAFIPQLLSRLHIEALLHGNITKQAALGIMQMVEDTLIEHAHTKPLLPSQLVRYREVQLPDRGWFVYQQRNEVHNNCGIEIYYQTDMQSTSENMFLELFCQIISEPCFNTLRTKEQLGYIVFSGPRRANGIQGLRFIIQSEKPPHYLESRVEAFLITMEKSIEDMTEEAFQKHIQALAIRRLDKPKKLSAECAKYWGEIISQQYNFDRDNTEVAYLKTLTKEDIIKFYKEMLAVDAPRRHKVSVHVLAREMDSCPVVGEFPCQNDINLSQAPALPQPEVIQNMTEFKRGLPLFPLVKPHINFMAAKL
CRFR2-BP antag – CRF-BP/CRF-R2 complex antagonism. HEK293 CRF-R2/CRF-BP, CRF-induced calcium fluorescence. inhibition, % at 11.8 µM. 0.59% of 350,000 active;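 active means inhibition of the ligand-induced calcium signal above about 50% at the single tested concentration, limit read from the data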
RTF Ca sens inh – cardiac RTF calcium desensitization. P19429+P45379. IANBD-labeled cardiac RTF, Ca2+ fluorescence. inhibition, % at 7.15 µM. 0.12% of 340,000 active;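 active means inhibition above the mean inhibition of all tested compounds plus 3 SD, cut at about 17% in these data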;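 further: assay run at fixed EC70 calcium of 1.6 mM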
IDE inh – inhibits human insulin-degrading enzyme in HEK cells; AID 434962; inhibition, % at 5.59 µM; P14735; 0.41% of 320,000 active; FAbetaB cleavage, fluorescence polarization;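 active means percent inhibition above the average of all tested compounds plus 3 SD, set per screening campaign, cut at about 16% in these data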;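 further: IDE supplied by intact live HEK cells; FP after avidin binding of uncleaved biotin substrate so inhibition keeps polarization high; 0% = DMSO wells and 100% = 60 µM reference IDE inhibitor Ii1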
CRFR2-BP ag – agonists of human CRF-binding protein/CRF-R2 receptor complex; HEK293 CRF-R2/CRF-BP, calcium dye fluorescence (FLIPR); percent of saturating CRF peptide response; activation, % at 13.2 µM; 0.46% of 350,000 active; AID 588473;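 active means activation of at least 50%, plus an integration ratio under a set limit after plate pattern correction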;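 further: plate controls were neutral control wells without compound for no effect and CRF at EC100 for full effect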
Active calls of the source: *; · = not tested or not shown. Most compounds without a hit are left out; they make up all but 1.5% or so of the library.

SMILES	RTF Ca sens act	IDE act	CRFR2-BP antag	RTF Ca sens inh	IDE inh	CRFR2-BP ag
O=C(/C=C/c1ccccc1[N+](=O)[O-])N1CCOCC1	-3.5	0.2	63.3*	1.6	1.1	-0.2
CCc1ccc(NC(=S)NCc2ccccc2)cc1	4.5	8.0	10.1	-4.3	1.0	-3.5
O=c1c2ccc(Cl)cc2nc(-c2ccc([N+](=O)[O-])cc2)n1O	5.5	2.2	14.7	0.8	-1.4	59.2*
Cc1ccc(S(=O)(=O)/N=C(/Nc2ccc([N+](=O)[O-])cc2)c2ccccc2)cc1	2.9	4.7	-13.9	6.5	4.9	3.6
Cc1ccc2[nH]cc(/C=C/c3cc[n+](C)cc3)c2c1	230.3*	-15.3	-36.7	-242.9	·	44.8
CCOC(=O)C1(CC2CCCCO2)CCN(Cc2cc3ccccc3[nH]2)CC1 (centres undefined)	-1.7	-1.6	-10.4	-0.2	-1.4	126.2*
COc1ccc(OC2C(=O)N(c3cc(C)ccc3C)C2c2ccc(OC)c(OC)c2)cc1 (centres undefined)	2.1	4.0	50.6*	-1.9	0.1	2.2
COc1c(Br)cc(/C=N/n2c(-c3ccccc3)n[nH]c2=S)c(O)c1Br	-10.2	0.4	-8.6	4.6	-1.1	-3.9
O=C(CCN1CCC(c2cccs2)=N1)c1cccs1	·	·	-53.0	·	2.7	69.4*
Cc1ccc(NC(=O)CSc2nc(NS(=O)(=O)c3ccc(C)cc3)cc(=O)[nH]2)cc1	-2.5	7.8	11.5	-3.9	-0.1	0.3
COc1ccccc1C(CNC(=O)c1cc(S(=O)(=O)N2CCOCC2)ccc1C)N1CCCC1 (centres undefined)	1.5	-4.9	-0.5	-3.0	-5.4	-1.0
N#C/C(=C\c1cccs1)c1nc2ccccc2[nH]1	1.4	4.9	5.6	-2.1	-2.0	0.9
COc1cc(OC)c2ccc(=O)oc2c1C(CCN1CCOCC1)c1ccc2c(c1)OCO2 (centres undefined)	1.2	5.6	76.1*	-5.0	·	-2.6
CC(C)N(CCn1c(=S)[nH]c2ccccc2c1=O)C(C)C	4.3	-3.3	5.5	-18.2	1.6	50.3*
O=c1c2cc(Cl)ccc2nc(-c2ccccc2)n1O	2.8	5.7	5.1	11.3	-1.1	-2.4
COC(=O)c1cc(S(=O)(=O)NC2CCC(C)CC2)cn1C (centres undefined)	2.7	2.1	-1.1	-3.4	1.6	-1.7
COc1ccc(CN2C(=O)NC(C)(c3ccc(C)cc3)C2=O)cc1F (centres undefined)	0.9	1.1	1.5	1.9	3.5	-0.8
O=C(O)c1ccc(N=Nc2c(O)[nH]c3ccc(Br)cc23)cc1	-2.6	-2.8	-6.1	0.5	3.1	0.6
C#CCOCCOCCOCCNc1nc(N2CCN(C(=O)CCCCCCCCCCNC(=O)[C@H](CO)n3cc(CCCSC)nn3)CC2)nc(N2CCN(C(=O)CCCCCCCCCCNC(=O)[C@H](CCCN=C(N)N)n3cc(C[C@@H](C)CC)nn3)CC2)n1	-0.3	54.8*	11.6	0.9	-2.4	-0.7
O=C(Oc1ccccc1F)c1ccc2c(=O)n3c(nc2c1)CCC3	-2.5	6.4	99.4*	-7.4	4.0	5.9
Cc1cc(C(c2ccc(O)cc2)c2cc(C)c(O)cc2C)c(C)cc1O	-4.4	1.7	-65.4	1.5	-1.5	69.0*
CCOc1cccc(C(=O)Nc2cccc(-c3nnc(-c4ccccc4)o3)c2)c1	1.1	-10.1	-13.2	-0.4	0.4	0.2
COc1cc(/C=N/N2CCN(Cc3ccccc3)CC2)cc(OC)c1OC(C)=O	2.3	2.1	-2.0	1.1	-0.8	-0.3
O=C(c1ccccc1)N1CCN(C(=O)c2ccccc2)c2ccccc21	-6.4	5.0	-7.0	-3.3	·	-3.2
COc1ccc(S(=O)(=O)N2CCCCCC2)cc1C(=O)N(C)Cc1ccc(C(C)(C)C)cc1	3.3	7.2	78.5*	-5.2	·	2.4
CCCn1c(=N)c(S(=O)(=O)c2ccccc2)cc2c(=O)n3ccccc3nc21	1.0	-4.0	110.3*	-3.3	-4.2	-4.2
CCNC(=S)N(CCc1ccc(S(N)(=O)=O)cc1)C1CC(=O)N(c2ccccc2)C1=O (centres undefined)	-1.2	4.7	-95.4	-0.8	1.9	96.8*
CCCNc1c(F)c(F)c2c(C)c3ccccc3nc2c1F	35.7*	-10.1	-5.8	-48.1	7.1	3.4

Source: PubChem BioAssay
